Assay results published in PubChem BioAssay (NCATS).
Values joined by “and” are separate entries in the source; they are usually repeats but may differ in a detail not shown here. Equal entries are not always repeated. Values without a mark were called inactive. Records with an inconclusive call do not appear. Entries that show only a call come without a potency. Active and inactive are the calls of the source. Unless noted, the call rests on the fitted dose curve; in most records, active means well fitted curve in the direction sought with a large enough effect; inconclusive means small, poorly fitted or top-dose-only effect, or another doubt; inactive means no such curve, though single readings can be large; an effect the other way counts as inactive or inconclusive.

What was measured:
[1] = test system: Zika virus NS2B-NS3 protease (unlinked); experiment: Optimization of GU AMC qHTS for Zika virus inhibitors: Unlinked NS2B-NS3 protease assay (AID 1347151); further: nearly all actives have a fitted effect of over 80% in size
In short: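 Fluorescence gain (340/450 nm) over 15 min at room temperature, ~20% conversion, gave percent inhibition fitted to a 4-parameter Hill equation; enzyme was unlinked NS2B-NS3 (25 nM final), pH 8.0 Tris buffer.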

[2] = NFAT Signaling Pathway (AID 444; active means well fitted curve in either direction with a large enough effect, not every such curve was filed as active;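 further: carbachol stimulus at about its EC50 of 1 µM final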); conditions: Jurkat NFAT-bla M1, carbachol, beta-lactamase ratio, 5 h
In short: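 Jurkat cells with NFAT-driven β-lactamase reporter and co-expressed M1 receptor, stimulated with carbachol (final 1 uM, ~EC50), compound titration, 5 h at 37 °C. CCF4 loaded 1 h at RT; 460/530 nm ratio gave %activity and AC50.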

[3] = target: Pyruvate kinase (Leishmania mexicana) (UniProt Q27686); experiment: qHTS Validation Assay for Inhibitors of Leishmania Mexicana Pyruvate Kinase (AID 945)
In short: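 Substrate mix (0.5 mM PEP, 0.1 mM ADP, 7 mM MgCl2, 50 mM KCl, pH 7.2 imidazole) received compound by pin tool, then 0.2 nM LmPYK E451W. After 1 h at room temperature, PKLight was added and luminescence measured.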

[4] = target: Pyruvate kinase PKM (Homo sapiens) (UniProt P14618); experiment: qHTS Assay for Activators of Human Muscle Pyruvate Kinase (AID 954; active means well fitted curve in the direction sought with a large enough effect, not every such curve was filed as active)
Pyruvate kinase PKM (Homo sapiens), sequence (P14618 whole entry, looked up): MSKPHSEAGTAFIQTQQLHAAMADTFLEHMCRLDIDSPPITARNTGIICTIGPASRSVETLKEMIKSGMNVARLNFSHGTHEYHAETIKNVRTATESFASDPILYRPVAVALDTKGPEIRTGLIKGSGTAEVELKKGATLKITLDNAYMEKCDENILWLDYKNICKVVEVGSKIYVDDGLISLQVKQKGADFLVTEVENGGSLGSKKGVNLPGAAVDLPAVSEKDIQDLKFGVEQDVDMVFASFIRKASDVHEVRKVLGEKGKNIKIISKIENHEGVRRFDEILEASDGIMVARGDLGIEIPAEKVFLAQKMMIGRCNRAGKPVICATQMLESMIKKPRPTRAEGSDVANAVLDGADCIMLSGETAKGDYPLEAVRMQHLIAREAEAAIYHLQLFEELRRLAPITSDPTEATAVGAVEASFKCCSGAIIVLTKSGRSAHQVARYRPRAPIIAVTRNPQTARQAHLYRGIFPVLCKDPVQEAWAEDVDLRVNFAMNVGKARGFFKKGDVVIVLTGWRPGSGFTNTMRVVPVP
In short: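 PKM2, human, >95% pure, 0.1 nM; PEP 0.5 mM (Km), ADP 0.1 mM; 50 mM imidazole pH 7.2, 50 mM KCl, 0.01% Tween 20, 0.05% BSA; 1 h RT; luciferase luminescence readout.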

[5] = target: Alpha-galactosidase A (Homo sapiens) (UniProt P06280); experiment: Counterscreen for Glucocerebrosidase Inhibitors: qHTS Assay for Human alpha-Galactosidase at pH 4.5 (AID 992)
In short: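 Fluorogenic 4-MU alpha-D-galactoside (80 uM) hydrolysis, 2 nM enzyme, pH 4.5 citrate buffer + 0.005% Tween-20; 20 min RT; NaOH/glycine pH 10 stop; Ex365/Em440. Compounds titrated 0.7 nM–77 uM; Hill-equation AC50.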

[6] = target: alpha-glucosidase (Oryza sativa, rice) (UniProt Q653V4); experiment: Counterscreen for Glucocerebrosidase Inhibitors: qHTS Assay for Rice alpha-Glucosidase at pH 5.0 (AID 997)
In short: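 Endpoint fluorogenic assay at pH 5.0: compounds (0.7 nM to 77 uM) titrated against 4 nM rice enzyme and 400 uM 4-MU-alpha-glucoside for 20 min at room temperature; NaOH/glycine stop, read ex 365/em 440 nm, Hill-fitted AC50.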

[7] = target: Alpha-galactosidase (Coffea arabica) (UniProt Q42656); experiment: Counterscreen for Glucocerebrosidase Inhibitors: qHTS Assay for Coffee Bean alpha-Galactosidase at pH 5.9 (AID 998)
Alpha-galactosidase (Coffea arabica), sequence (Q42656 whole entry, looked up): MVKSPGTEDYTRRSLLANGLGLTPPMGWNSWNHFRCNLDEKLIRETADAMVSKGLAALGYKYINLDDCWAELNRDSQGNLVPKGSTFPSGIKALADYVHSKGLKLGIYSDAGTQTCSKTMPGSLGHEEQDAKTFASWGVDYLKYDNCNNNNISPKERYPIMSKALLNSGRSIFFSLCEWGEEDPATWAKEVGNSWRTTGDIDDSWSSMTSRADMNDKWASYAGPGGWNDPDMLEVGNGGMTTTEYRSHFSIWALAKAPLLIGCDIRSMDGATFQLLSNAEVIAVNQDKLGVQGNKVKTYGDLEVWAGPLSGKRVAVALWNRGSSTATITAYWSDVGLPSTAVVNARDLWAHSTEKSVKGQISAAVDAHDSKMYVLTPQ
In short: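 Enzyme 2 nM + cpd (0.7 nM–77 uM titration) + 4-MU-alpha-Gal 80 uM, pH 5.9 citrate/Tween-20, RT 20 min, NaOH/glycine stop pH 10, fluor 365/440. Normalized to no-enzyme and full-activity controls; Hill-fit AC50.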

[8] = Validation of Assay for Modulators of Lamin A Splicing (AID 1459; active means well fitted curve in the direction sought with a large enough effect in the signal ratio; the % refers to the signal ratio;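 further: cells exposed to compound for two days before reading; ratio rise marks activators and ratio drop marks inhibitors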)
In short: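 Splicing correction read as GFP (500-530 nm) over DsRed2 (575-640 nm) object intensity after 48 h compound exposure of reporter HeLa S3 clones (600 cells/well, 2% FBS medium); ancitabine and cycloheximide titrations, 0.5% DMSO as vehicle.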

[9] = target: DNA repair nuclease/redox regulator APEX1 (Homo sapiens) (UniProt P27695); experiment: qHTS Validation Assay for Inhibitors of the Human Apurinic/apyrimidinic Endonuclease 1 (APE1) (AID 1705;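 further: TAMRA fluorescence gain over two minutes as APE1 cuts a quenched THF abasic duplex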)
DNA repair nuclease/redox regulator APEX1 (Homo sapiens), sequence (P27695 whole entry, looked up): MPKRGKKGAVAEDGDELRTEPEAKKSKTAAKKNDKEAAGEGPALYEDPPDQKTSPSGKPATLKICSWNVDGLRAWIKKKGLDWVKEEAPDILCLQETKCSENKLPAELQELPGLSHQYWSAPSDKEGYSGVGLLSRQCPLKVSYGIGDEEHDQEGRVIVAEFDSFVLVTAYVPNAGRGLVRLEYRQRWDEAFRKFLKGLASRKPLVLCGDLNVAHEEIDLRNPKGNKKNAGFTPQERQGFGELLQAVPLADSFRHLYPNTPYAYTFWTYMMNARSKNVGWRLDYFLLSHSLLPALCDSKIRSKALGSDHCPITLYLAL
In short: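 Activity read as rising fluorescence (598 nm emission, 525 nm excitation) from incision of a TAMRA/BHQ-2 duplex carrying a THF abasic site (50 nM). Compound and enzyme sat 15 min at RT before substrate start; signal change between first and third 60-s reads.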

[10] = Counterscreen for APE1 Inhibitors: Fluorescent Dye Displacement Validation Assay (AID 1707)
In short: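 Endpoint fluorescence read at 480 nm excitation / 540 nm emission; DNA-binding compounds lower signal by displacing 250 nM Thiazole Orange from 50 nM dsDNA containing a tetrahydrofuran abasic site, Tris-HCl pH7.5 buffer with NaCl and MgCl2.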

[11] = target: Ferritin light chain (Equus caballus) (UniProt P02791); experiment: qHTS Validation Assay for Identification of Novel General Anesthetics (AID 2323)
Ferritin light chain (Equus caballus), sequence (P02791 2-175 limits assumed): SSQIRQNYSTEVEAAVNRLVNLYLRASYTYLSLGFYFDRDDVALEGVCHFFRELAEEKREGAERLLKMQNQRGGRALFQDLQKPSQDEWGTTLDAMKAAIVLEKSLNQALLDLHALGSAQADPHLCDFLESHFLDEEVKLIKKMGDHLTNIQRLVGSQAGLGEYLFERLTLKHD
In short: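 Competitive displacement of the profluorescent anesthetic 1-AMA (50% saturated, PBS) from 10 uM apoferritin, 10 min, room temperature. Activity is normalized 380/535 nm fluorescence; concentration-response fitted with a four-parameter Hill equation.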

[12] = target: ATP-dependent DNA helicase Q1 (Homo sapiens) (UniProt P46063); experiment: qHTS Validation Assay for Inhibitors of RecQ-Like Dna Helicase 1 (RECQ1) (AID 2353)
ATP-dependent DNA helicase Q1 (Homo sapiens), sequence (P46063 whole entry, looked up): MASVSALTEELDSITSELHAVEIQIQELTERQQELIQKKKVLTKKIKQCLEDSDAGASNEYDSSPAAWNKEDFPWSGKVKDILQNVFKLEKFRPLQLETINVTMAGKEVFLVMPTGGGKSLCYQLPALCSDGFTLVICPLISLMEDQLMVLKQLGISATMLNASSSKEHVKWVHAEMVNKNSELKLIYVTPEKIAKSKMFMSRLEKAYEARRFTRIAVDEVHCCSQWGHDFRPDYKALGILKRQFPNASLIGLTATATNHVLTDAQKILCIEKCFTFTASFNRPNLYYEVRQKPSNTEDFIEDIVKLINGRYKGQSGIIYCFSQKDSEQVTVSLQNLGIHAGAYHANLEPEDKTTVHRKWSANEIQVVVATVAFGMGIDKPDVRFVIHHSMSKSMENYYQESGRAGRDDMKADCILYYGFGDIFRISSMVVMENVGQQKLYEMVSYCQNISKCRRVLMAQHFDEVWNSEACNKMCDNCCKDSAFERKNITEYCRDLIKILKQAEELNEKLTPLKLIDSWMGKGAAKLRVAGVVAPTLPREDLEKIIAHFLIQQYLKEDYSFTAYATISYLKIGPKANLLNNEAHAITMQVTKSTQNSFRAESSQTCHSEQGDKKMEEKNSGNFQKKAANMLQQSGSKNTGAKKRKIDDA
In short: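 RECQ1T1 50 nM; forked duplex (20 bp + 30-nt ss tails) 200 nM, ATP 2 mM final; pH 8.0, 2 mM MgCl2, 2.5 ug/ml poly(dI-dC); 15 min compound preincubation; discontinuous kinetic read over 2 h at RT.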

[13] = Validation screen for small molecules that induce DNA re-replication in MCF 10A normal breast cells (AID 463097); further: nearly all actives have a fitted effect of over 60% in size
In short: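 Read-out is Hoechst total nuclear intensity by fluorescence scanning imager, flagging increased high-DNA-content nuclei. Compounds were incubated with MCF 10A cells for 48 hr (37 C, 5% CO2) before 40 min staining.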

[14] = target: M-phase phosphoprotein 8 (Homo sapiens) (UniProt Q99549); experiment: qHTS Validation Assay for Inhibitors for MPP8 Chromodomain Interactions with Methylated Histone Tails (AID 488949);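 further: AlphaScreen signal from MPP8 chromodomain bound to biotinylated H3K9me3 peptide; top concentration of the series differs between compounds; nearly all actives have a fitted effect of over 55% in size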
M-phase phosphoprotein 8 (Homo sapiens), sequence (Q99549 whole entry, looked up): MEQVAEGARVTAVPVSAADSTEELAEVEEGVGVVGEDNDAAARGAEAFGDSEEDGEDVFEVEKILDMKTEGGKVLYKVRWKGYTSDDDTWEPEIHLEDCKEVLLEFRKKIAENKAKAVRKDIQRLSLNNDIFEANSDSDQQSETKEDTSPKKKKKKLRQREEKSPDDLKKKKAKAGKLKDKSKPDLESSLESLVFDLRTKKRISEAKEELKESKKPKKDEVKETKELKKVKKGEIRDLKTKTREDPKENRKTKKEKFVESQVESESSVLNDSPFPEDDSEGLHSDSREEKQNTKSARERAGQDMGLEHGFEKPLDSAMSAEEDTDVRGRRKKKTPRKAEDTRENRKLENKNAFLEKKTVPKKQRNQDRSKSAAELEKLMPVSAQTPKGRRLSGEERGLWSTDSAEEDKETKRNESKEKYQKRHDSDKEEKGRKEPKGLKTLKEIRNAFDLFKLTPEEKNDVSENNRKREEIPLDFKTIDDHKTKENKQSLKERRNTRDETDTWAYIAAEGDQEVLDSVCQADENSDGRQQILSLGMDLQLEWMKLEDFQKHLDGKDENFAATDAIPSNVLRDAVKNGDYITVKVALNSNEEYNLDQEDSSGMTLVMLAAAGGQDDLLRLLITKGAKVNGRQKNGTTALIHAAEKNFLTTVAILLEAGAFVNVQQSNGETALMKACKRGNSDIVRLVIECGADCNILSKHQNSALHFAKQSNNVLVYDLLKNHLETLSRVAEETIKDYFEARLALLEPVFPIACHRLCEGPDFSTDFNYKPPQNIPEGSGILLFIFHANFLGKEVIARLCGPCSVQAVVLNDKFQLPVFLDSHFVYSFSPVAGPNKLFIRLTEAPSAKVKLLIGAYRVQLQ
In short: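 AlphaScreen proximity signal from streptavidin donor and Ni-chelate acceptor beads (10 ug/mL each) reported binding of MPP8 to trimethyl-K9 H3(1-18) peptide, both at 50 nM. The complex formed 30 min before a 30 min compound exposure at room temperature, in PBS pH 7.4.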

[15] = target: Transient receptor potential cation channel subfamily V member 1 (Homo sapiens) (UniProt Q8NER1); experiment: HTS Assay for Compounds that Act as Enhancers of the Vanilloid Receptor 1 (AID 488979)
Transient receptor potential cation channel subfamily V member 1 (Homo sapiens), sequence (Q8NER1 whole entry, looked up): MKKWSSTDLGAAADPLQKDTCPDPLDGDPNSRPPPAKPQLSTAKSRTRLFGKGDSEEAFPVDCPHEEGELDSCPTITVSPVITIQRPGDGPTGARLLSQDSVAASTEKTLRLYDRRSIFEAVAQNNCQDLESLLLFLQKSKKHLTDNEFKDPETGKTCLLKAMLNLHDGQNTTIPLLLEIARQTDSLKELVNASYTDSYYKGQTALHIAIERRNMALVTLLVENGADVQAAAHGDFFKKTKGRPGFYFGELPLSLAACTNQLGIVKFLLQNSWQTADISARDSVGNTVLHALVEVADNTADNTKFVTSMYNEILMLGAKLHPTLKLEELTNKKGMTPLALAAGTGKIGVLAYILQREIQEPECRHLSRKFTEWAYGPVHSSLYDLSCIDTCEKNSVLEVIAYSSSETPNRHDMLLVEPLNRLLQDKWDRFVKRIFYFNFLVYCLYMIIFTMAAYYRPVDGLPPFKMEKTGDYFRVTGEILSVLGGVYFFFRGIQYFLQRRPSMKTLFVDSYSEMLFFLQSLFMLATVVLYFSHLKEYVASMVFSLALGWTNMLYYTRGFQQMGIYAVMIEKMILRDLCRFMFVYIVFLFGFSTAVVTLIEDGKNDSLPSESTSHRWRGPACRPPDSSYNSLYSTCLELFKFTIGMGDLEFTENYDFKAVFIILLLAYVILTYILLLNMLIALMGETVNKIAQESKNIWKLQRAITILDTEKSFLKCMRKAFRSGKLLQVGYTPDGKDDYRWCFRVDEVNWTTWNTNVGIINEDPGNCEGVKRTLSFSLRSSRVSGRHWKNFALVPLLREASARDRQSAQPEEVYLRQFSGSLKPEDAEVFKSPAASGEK
In short: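 TRPV1 cells loaded with Fluo-8 calcium dye; compound added and Ca2+ signal (ex 480/em 520 nm) followed 3 min, then capsaicin at EC20 added and read 2 more min to detect enhancement.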

[16] = target: Thyrotropin receptor (Homo sapiens) (UniProt P16473); experiment: qHTS Assay for Antagonists of the Thyroid Stimulating Hormone Receptor (AID 488980)
Thyrotropin receptor (Homo sapiens), sequence (P16473 whole entry, looked up): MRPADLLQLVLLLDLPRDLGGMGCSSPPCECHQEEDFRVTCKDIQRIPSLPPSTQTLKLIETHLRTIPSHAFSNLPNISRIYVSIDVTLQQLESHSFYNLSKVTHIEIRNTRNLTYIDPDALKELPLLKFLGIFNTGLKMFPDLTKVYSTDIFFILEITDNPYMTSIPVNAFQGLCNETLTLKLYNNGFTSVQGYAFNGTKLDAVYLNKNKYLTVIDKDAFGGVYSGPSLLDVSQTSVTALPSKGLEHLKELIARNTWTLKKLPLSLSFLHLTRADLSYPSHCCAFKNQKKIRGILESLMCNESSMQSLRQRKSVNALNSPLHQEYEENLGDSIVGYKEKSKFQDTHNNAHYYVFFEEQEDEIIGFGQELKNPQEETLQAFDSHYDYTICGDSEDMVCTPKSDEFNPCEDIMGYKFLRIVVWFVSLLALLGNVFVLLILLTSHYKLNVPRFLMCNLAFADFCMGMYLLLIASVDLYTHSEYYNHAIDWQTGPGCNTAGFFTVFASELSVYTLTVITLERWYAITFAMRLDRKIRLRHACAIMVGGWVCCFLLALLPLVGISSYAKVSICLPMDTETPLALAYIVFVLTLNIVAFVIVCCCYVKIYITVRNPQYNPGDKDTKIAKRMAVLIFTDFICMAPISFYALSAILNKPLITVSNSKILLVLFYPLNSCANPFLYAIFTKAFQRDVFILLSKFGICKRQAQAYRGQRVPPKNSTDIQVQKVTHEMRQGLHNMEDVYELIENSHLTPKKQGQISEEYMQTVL
In short: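 Inhibition of cAMP raised by EC80 TSH (4 nM final) was read by HTRF, with lysate cAMP competing against cAMP-d2 for cryptate antibody after 30 min at room temperature. The cells were transfected HEK293 held in phosphodiesterase inhibitor RO 20-1724 at 70 uM.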

[17] = target: Thyrotropin-releasing hormone receptor (Homo sapiens) (UniProt P34981); experiment: qHTS for Small Molecule Agonists and Allosteric Enhancers of Human TRH Receptor: Validation Screen for Agonists (AID 493127;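 active means calcium activation more than 3 SD above the typical response in the agonist read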;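 further: intracellular calcium rise by fluo-8 fluorescence before TRH EC20 addition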); conditions: TRH receptor agonist cell assay; at 2 µM; stronger effect = higher value
In short: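 Compound-evoked intracellular calcium release in fluo-8-loaded TRHR cells, read kinetically on FDSS (Ex 480/Em 530, 1 s/cycle) after 23 nL pintool transfer. Agonist phase preceded 10 nM TRH EC20 addition.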

[18] = target: Galactokinase (Homo sapiens) (UniProt P51570); experiment: qHTS Validation Assay for Inhibitors of Human Galactokinase (GALK) (AID 493189)
Galactokinase (Homo sapiens), sequence (P51570 whole entry, looked up): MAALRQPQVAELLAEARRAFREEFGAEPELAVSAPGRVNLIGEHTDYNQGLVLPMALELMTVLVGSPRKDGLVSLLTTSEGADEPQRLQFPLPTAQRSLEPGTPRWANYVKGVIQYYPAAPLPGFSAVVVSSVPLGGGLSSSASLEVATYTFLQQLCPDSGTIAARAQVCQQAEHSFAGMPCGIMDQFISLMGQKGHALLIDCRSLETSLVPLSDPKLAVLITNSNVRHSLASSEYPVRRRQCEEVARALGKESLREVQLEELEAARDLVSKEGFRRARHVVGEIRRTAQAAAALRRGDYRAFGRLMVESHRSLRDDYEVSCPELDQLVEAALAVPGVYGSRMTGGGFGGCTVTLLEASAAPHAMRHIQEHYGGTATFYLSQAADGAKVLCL
In short: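 Inhibition was measured as remaining ATP, detected by luciferase luminescence after a 1 h room-temperature reaction. Final conditions: 5 nM GALK, 100 uM galactose, 35 uM ATP, pH 8.0 HEPES buffer.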

[19] = target: Cytochrome P450 3A4 (Homo sapiens) (UniProt P08684); experiment: qHTS Assay for Activators of Cytochrome P450 3A4 (AID 885); further: potency means the concentration at half of the fitted maximal effect; nearly all actives have a fitted effect of over 65% in size
In short: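 Activators are scored by enhanced luminescence from CYP3A4 conversion of luciferin-PPXE (25uM, equal to KM) to luciferin, after 60 min at RT with an NADPH-regenerating system.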

SMILES | outcome [1] | activity change, negative = inhibition ([2]; at 17.2 µM (top of the series)) [%] | activity change, negative = inhibition ([2]; at 38 µM (top of the series)) | outcome [3] | outcome [4] | outcome [5] | outcome [6] | outcome [7] | outcome [8] | Potency [9] | Potency [10] | outcome [11] | Potency [12] | Potency [13] | Potency [14] | outcome [15] | outcome [16] | activation [17] [%] | outcome [18] | Potency [19]
CC1OC(O[C@H]2C[C@@H](O)[C@]3(CO)[C@H]4[C@H](O)C[C@]5(C)[C@@H](C6=CC(=O)OC6)CC[C@]5(O)[C@@H]4CC[C@]3(O)C2)C(O)C(O)C1O (some centres undefined) | inactive | – | – | – | – | – | – | – | – | – | – | – | – | – | – | – | – | – | – | –
COc1ccc2[nH]cc(CCN(C)C)c2c1 | – | -12.1 | -5.37% | inactive | inactive | inactive | inactive | inactive | inactive | inactive | inactive | inactive | inactive | inactive | inactive | inactive | inactive | 0.688 | inactive | –
N[C@H](CCCCCP(=O)(O)O)C(=O)O | – | – | 7.92% and -0.366% | inactive | inactive | inactive | inactive | inactive | inactive | inactive | inactive | inactive | inactive | inactive | inactive | inactive | inactive | -0.125 | inactive | –
CCN(CC)CCO[C@H]1CC[C@@]2(C)C(=CC[C@@H]3[C@H]2CC[C@]2(C)C(=O)CC[C@H]32)C1 | – | – | – | – | – | – | – | – | – | – | – | – | – | – | – | – | – | – | – | 15.8 µM (active)
CP(=O)(O)CCCN | – | – | 0.206% | inactive | inactive | inactive | inactive | inactive | inactive | inactive | inactive | inactive | inactive | inactive | inactive | inactive | inactive | 1.06 | inactive | –
